Laboratory results taken from PubChem BioAssay (NCATS).
“And” between values parts separate entries of the source, which are not always exact repeats. Identical values can stand only once. Values without a mark were called inactive. Results filed as inconclusive are left out. Entries that show only a call come without a potency. The source made the active and inactive calls. Unless noted, calls follow the shape of the dose curve; as a rule, active = well fitted curve in the direction sought with a large enough effect in the repeat runs; inconclusive = weak or mixed curves; inactive = no such curve, though single readings can be large; an effect the other way counts as inactive or inconclusive.

Experiments:
[1] = qHTS assay for small molecule disruptors of the mitochondrial membrane potential - 5 hr assay (AID 651755; calls by dose curve; also: nearly all actives have a fitted effect of over 40% in size)
Procedure, shortened: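 HepG2, 2,000 cells/well, overnight attach; cpd or DMSO 5 hr, 37C/5% CO2; Mito-MPS 30 min 37C; fluor 490/535 + 540/590 nm.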

[2] = target: Tumor necrosis factor (Homo sapiens) (UniProt P01375); test: qHTS assay to identify small molecules that stimulate Tumor Necrosis Factor-alpha (TNF-alpha) secretion (AID 651757; active = well fitted curve in the direction sought with a large enough effect in the signal ratio; the % refers to the signal ratio; also: potency is read from the fitted curve at half-maximal effect)
Procedure, shortened: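 THP-1 cells (3000/well) exposed to compounds 17 hrs at 37 C. Secreted TNF-alpha detected by HTRF with cryptate- and XL665-labeled anti-TNF-alpha antibodies after 3 hr at room temperature.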

[3] = qHTS assay for environmental chemicals that activate the Aryl hydrocarbon Receptor (AhR) signaling pathway (AID 651777; active = well fitted curve in the direction sought with a large enough effect; an effect the other way counts as inactive or inconclusive; also: nearly all actives have a fitted effect of over 15% in size; also: potency is read from the fitted curve at half-maximal effect); details: 1A2-DRE human hepatoma cells, luciferase, 24 h; activation: stronger effect = higher value
Procedure, shortened: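 Following a 24 hr incubation with test chemicals at 37 C and 5% CO2, 1A2-DRE human hepatoma cells received One-Glo reagent; after 30 min at room temperature, luciferase output reflected CYP1A2 induction via AhR.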

[4] = target: Peroxisome proliferator-activated receptor alpha (Homo sapiens) (UniProt Q07869); test: qHTS assay for small molecule agonists of the peroxisome proliferator-activated receptor alpha (PPARalpha) signaling pathway (AID 651778; active = well fitted curve in the direction sought with a large enough effect; an effect the other way counts as inactive or inconclusive); details: PathHunter PPARalpha complementation, chemiluminescence, 6 h; stronger effect = higher value
Procedure, shortened: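 Chemiluminescence from complemented enzyme reported PPARalpha activation in cells after 6 hr of compound treatment at 37 C. The detection reagent was incubated for 60 min at room temperature, and compounds were scored as agonists.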

[5] = target: Nuclear receptor ROR-gamma (Homo sapiens) (UniProt P51449); test: qHTS assay for small molecule antagonists of the retinoid-related orphan receptor gamma (ROR-gamma) signaling pathway (AID 651802; active = well fitted curve in the direction sought with a large enough effect; an effect the other way counts as inactive or inconclusive; also: nearly all actives have a fitted effect of over 60% in size; also: potency is read from the fitted curve at half-maximal effect)
Procedure, shortened: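 CHO cells with TET-inducible ROR-gamma and RORE-luciferase reporter, dosed then doxycycline-induced. After 16 h at 37C, One-Glo luminescence read; decreased signal indicates antagonism.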

[6] = qHTS assay for small molecule agonists of the antioxidant response element (ARE) signaling pathway measured by Nrf2-dependant transcriptional activity (AID 720636);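 also: HepG2 cells with an ARE-driven luciferase reporter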
Procedure, shortened: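 ONE-Glo luminescence, read 30 min after reagent addition at room temperature, reflected ARE reporter activity in HepG2 cells that had been incubated with compound for 16 hr at 37 C in 1% dialyzed FBS.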

[7] = qHTS assay for small molecule antagonists of the retinoid-related orphan receptor gamma (ROR-gamma) signaling pathway - cell viability counter screen (AID 720652);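 also: compound exposure lasted 16 hr before ATP read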; also: potency is read from the fitted curve at half-maximal effect
Procedure, shortened: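 CHO cells carrying TET-inducible ROR and RORE-luciferase reporter, plated 5 hr, then dosed with compound plus doxycycline. After 16 hr at 37 C, viability read as intracellular ATP by CellTiter-Glo luminescence.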

[8] = qHTS assay for small molecule agonists of the antioxidant response element (ARE) signaling pathway measured by Nrf2-dependant transcriptional activity - cell viability counter screen (AID 720653); details: ARE-bla HepG2 viability, CellTiter-Glo ATP luminescence, 16 h; stronger effect = lower value
Procedure, shortened: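 Cytotoxicity counter screen: intracellular ATP quantified by CellTiter-Glo luminescence in the same ARE-bla HepG2 plates, after 16 h compound exposure and a 2 h beta-lactamase substrate step.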

[9] = qHTS assay to identify small molecules that stimulate interleukin-8 (IL-8) secretion (AID 651758; active = well fitted activation curve with a large enough effect in the signal ratio; the % refers to the signal ratio)
Procedure, shortened: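 Secreted IL-8 measured by TR-FRET sandwich (cryptate and XL665 antibodies) from THP-1 cells exposed to compound overnight (16 hrs, 37 C).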

Nuclear receptor ROR-gamma (Homo sapiens), sequence (P51449 whole entry, looked up): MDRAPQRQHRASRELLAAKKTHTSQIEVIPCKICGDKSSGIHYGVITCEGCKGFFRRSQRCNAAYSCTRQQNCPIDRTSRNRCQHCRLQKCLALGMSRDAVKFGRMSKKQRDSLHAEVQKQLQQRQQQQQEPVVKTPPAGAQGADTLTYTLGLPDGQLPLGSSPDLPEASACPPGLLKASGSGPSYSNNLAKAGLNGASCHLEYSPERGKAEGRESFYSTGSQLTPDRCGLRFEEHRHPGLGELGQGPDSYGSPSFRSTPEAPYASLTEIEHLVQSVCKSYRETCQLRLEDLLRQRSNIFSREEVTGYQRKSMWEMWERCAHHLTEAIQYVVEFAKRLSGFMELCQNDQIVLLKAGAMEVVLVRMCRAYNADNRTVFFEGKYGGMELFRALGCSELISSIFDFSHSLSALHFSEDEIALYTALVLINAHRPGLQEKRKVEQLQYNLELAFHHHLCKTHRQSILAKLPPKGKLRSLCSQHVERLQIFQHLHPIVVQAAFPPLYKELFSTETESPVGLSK
Tumor necrosis factor (Homo sapiens), sequence (P01375 whole entry, looked up): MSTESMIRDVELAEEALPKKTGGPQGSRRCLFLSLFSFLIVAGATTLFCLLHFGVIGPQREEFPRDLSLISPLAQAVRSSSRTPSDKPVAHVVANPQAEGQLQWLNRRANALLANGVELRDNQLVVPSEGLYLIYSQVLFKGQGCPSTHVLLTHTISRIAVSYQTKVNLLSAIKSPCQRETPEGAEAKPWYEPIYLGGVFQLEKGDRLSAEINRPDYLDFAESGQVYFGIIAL
Peroxisome proliferator-activated receptor alpha (Homo sapiens), sequence (Q07869 whole entry, looked up): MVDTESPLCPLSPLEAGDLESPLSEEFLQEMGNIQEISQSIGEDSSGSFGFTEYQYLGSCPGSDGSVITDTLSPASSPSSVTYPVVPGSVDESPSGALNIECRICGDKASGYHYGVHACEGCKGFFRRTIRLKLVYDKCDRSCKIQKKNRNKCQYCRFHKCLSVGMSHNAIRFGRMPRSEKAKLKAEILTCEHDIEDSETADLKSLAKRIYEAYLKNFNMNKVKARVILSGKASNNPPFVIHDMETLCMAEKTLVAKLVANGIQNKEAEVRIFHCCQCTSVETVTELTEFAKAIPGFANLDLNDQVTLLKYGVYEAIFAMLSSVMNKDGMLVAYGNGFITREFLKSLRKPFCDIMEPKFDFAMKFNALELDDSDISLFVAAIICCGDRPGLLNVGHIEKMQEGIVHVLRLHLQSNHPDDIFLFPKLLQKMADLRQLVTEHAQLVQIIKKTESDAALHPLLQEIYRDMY

SMILES	Potency [1]	Potency [2]	activation [3]	max response [4]	Potency [5]	outcome [6]	Potency [7]	max response [8]	Potency [9]	Potency [3]
C=CCOC(=O)COCCC(C)C	inactive	inactive	-0.312%	-5.81%	inactive	inactive	inactive	5.49%		
O=C(O)CN(CC(=O)O)CC(=O)O		inactive		0.802% and -1.95% and -0.798%		inactive	inactive	-26.1% and -5.78% and 9.03%		
BrC(Br)C(Br)Br		inactive	-0.0804%	6.41%	inactive	inactive	inactive	0.416%		
O=Cc1c(Cl)cccc1Cl		inactive	1.15%	25.1%	16.8 µM (active)	inactive	inactive	11.9%		
CC(=O)C1(C)CC2=C(CCCC2(C)C)CC1C (stereo not given)		inactive	-1.01%	-0.376%		inactive	inactive	5.61%		
CCCCCCO		inactive	-0.44%	6.04%		inactive	inactive	4.6%	inactive	
CCC(C)=O		inactive	-0.131%	-7.5%	inactive	inactive	inactive	-4.32%	inactive	
[O-]/[N+](=N\O)c1ccccc1	inactive		5.58%	-0.0477%	inactive			-5.46%		
Cc1cscn1			1.08%	-1.32%		inactive	inactive	0.707%		
Cc1c(N)cccc1N			6.39%	0.845%		inactive	inactive	1.04%		
O=Nc1ccc(NO)cc1			6.63%	-1.48%		inactive		2.71%		
Nc1cc([N+](=O)[O-])ccc1C(=O)O	inactive		3.7% and 3.8%	-7.92% and -2.55%		inactive	inactive	-7.64% and 3.66%		
O=[N+]([O-])c1ccc2nc[nH]c2c1				-4.28%	inactive	inactive	inactive	-5.47%	inactive	
Nc1cccc(O)c1		inactive	2.45%	0.244%	inactive	inactive	inactive	-0.321%		
C=CCCCC		inactive	0.475%	-2.42%	inactive	inactive		-4.9%		
Cc1ccc(Cl)cc1		inactive	-0.186%	-0.102%	inactive	inactive	inactive	4.9%		
C=CCOC(=O)CCCCCCCC		inactive	-2.14%	-0.94%	inactive	inactive	inactive	3.3%	inactive	
Nc1ccc(Cl)cc1[N+](=O)[O-]			1.69%	-2.8%		inactive		0.225%		
Clc1ccc(Cl)c(Cl)c1Cl		inactive	0.208% and -1.37%	-7.17% and 0.0854%	inactive	inactive	inactive	13.5% and -3.85%		
CC(=C/C=C/C(C)=C/C=C/C=C(C)/C=C/C=C(C)/C=C/C(=O)O)/C=C/C(=O)O		inactive	2.66%	2.34%	inactive	inactive	inactive	-9.67%		
Nc1ccc([N+](=O)[O-])c(N)c1			1.41%	-0.849%	inactive	inactive	inactive	-4.59%	inactive	

SMILES	Potency [1]	Potency [2]	activation [3]	max response [4]	Potency [5]	outcome [6]	Potency [7]	max response [8]	Potency [9]	Potency [3]
CC=O		inactive	1.11%	-2.4%	inactive	inactive	inactive	5.19%	inactive	
CCCCC/C=C/C=C/C=O	inactive		0.997% and -0.836%	-2.99% and -1.24%	33.5 µM (active)	inactive	23.7 µM (active)	-0.854% and -5.85%		
CCCCCCC=O	inactive		-0.184%	-2.2%	inactive		inactive	14.6%		
O=C1OC(=O)c2cc([N+](=O)[O-])ccc21	inactive		-0.234%	-4.48%	inactive	inactive	inactive	-1.02%	inactive	
C/C(C=O)=C/c1ccccc1		inactive	-1.35%	-3.84%		inactive	inactive	-7.12%		
COC(=O)CCCC(=O)OC		inactive		-1.53%	inactive	inactive	inactive	4.37%		
CCC(O)C(C)(C)C (stereo not given)		inactive	0.48%	-0.805%	inactive	inactive		-4.91%		
C1CCCC1		inactive	0.0008%	5.92%		inactive	inactive	-4.11%	inactive	
CC(C)(c1cc(Br)c(OCC(Br)CBr)c(Br)c1)c1cc(Br)c(OCC(Br)CBr)c(Br)c1 (stereo not given)		inactive	-1.38%	-5.28%			inactive	-4.49%	inactive	
CCCCC(CC)CO (stereo not given)		inactive	-0.248%	-2.86%		inactive	inactive	7.9%	inactive	
Cc1ccc2nc(-c3ccc(N)cc3)sc2c1S(=O)(=O)O		8.41 µM (active)		2.42%			inactive	-24.5%		39.8 µM (active)
CC(=O)c1nccs1		inactive		-1.62%	inactive	inactive		25.7%	inactive	
CCCCC(CC)C(=O)O (stereo not given)	inactive	inactive		-2.43%	inactive	inactive	inactive	-5.11%		
CCOC(=O)OCC		inactive	0.303%	3.76%		inactive	inactive	2.96%	inactive	
O=C(O)c1ccccc1C(=O)O	inactive			0.653%		inactive		-3.39%	inactive	
CC(N)CN (stereo not given)		inactive	-0.27%	-3.51%		inactive	inactive	0.44%	inactive	
Cc1ccc(C)c(O)c1			0.145%	-1.27%	inactive	inactive		0.808%	inactive	
C1CCOC1		inactive	0.0348%	-1.78%		inactive	inactive	5.55%		
Oc1cccc(Nc2ccccc2)c1			4.89%	-0.0901%	inactive	inactive	inactive	-2.76%		
O=c1[nH][nH]c(=O)c2cc([N+](=O)[O-])ccc12		inactive	1.03%	-4.9%	inactive		inactive	5.62%		
